# Results as given in PubChem BioAssay (NCATS).
# Records with an inconclusive call do not appear. Entries that show only a call come without a potency. The source made the active and inactive calls. The call rests on the fitted dose curve; in most records, active means well fitted cell-killing curve with a large enough effect; inconclusive means small, poorly fitted or top-dose-only effect; inactive means flat fitted curve, though single readings scatter. Where a SMILES comes first, the peptide text is derived from it.
# Experiment: qHTS of pediatric cancer cell lines to identify multiple opportunities for drug repurposing: Primary screen for TC32 cells (AID 1347089); further: nearly all actives have a fitted effect of over 60% in size
# Conditions: TC32 Ewing sarcoma viability, CellTiter-Glo luminescence, 48 h; series mostly up to 45.8 µM
# Description: Drug repurposing or repositioning has been offered as a strategy for drug development in oncology programs. This approach has special potential for childhood cancers and other rare or orphan diseases, where the expected return on new drug development has been a disincentive to pharmaceuticals.
# In this project we exploit the poly-pharmacology of drugs to discover new indications via phenotypic screening of a panel of 19 well-characterized cell lines derived from solid tumors seen in children and adolescents. The goal is to identify approved drugs with previously unrecognized anticancer properties that has the potential to reveal new mechanisms and biological processes involved in carcinogenesis or drug resistance. We employed a titration-based paradigm (quantitative high-throughput screening or qHTS), where all compounds were tested at multiple concentrations for their effect on cell viability. Concentration-response curves (CRCs) were derived directly from the primary screen, and both potency and efficacy values were used to identify compounds with robust bioactivity profiles. We screened the NIH Chemical Genomics Center (NCGC) Pharmaceutical Collection (NPC) and Mechanism Interrogation Plate (MIPE) small molecule collections of approved and investigational compounds against these cell lines; and measured metabolically active cells after 48 hours of compound treatment as a proxy for cell viability.
# Assay Submitter: Nathalia J. Martinez, National Center for Advancing Translational Sciences, National Institutes of Health, Rockville, MD, USA; email: natalia.martinez@nih.gov
# [1] Shen, M et al. Quantitative high-throughput phenotypic screening of pediatric cancer cell lines identifies multiple opportunities for drug repurposing. Oncotarget 2017 Dec 19;9(4):4758-4772. PMID 29435139.
# The cells were obtained from University of North Carolina (UNC), Pediatric Preclinical Testing Program (PPT), and Coriell Institute (CI).
# qHTS cell viability assay:
# Cells were assayed in growth media at a density of 500-1,000 cells/well. Five microliters of cells were dispensed into 1,536-well, white, solid-bottom, TC-treated plates (Greiner Bio One) using a multidrop dispenser and incubated at 37 degrees C, 5% CO2, under a humidified atmosphere for 5 hours. Twenty-three nanoliters of compounds and controls (neutral control DMSO or positive control bortezomib at final concentration of 2.3 uM) were subsequently transferred by Kalypsys pintool. For primary screens, the MIPE collection was tested at 11-point dilutions (final concentrations range from 0.78 nM to 46 µM) and the NPC collection at 8-point dilutions (final concentrations range from 0.59 nM to 46 µM). Compounds tested in follow-up screens were assayed at 11-point dilutions. Cells were incubated for 48 hours, followed by addition of 3 uL of CellTiter-Glo (Promega). After a 15min incubation at room temperature, samples were analyzed for luminescence intensity using a ViewLux High-throughput CCD imager equipped with clear filters.
row,SMILES,Potency
1,O=C(NO)c1ccccc1,inactive
2,CCOC(=O)NNc1nncc2ccccc12,inactive
3,CC(C)(C)CC(=O)OCC(=O)[C@@]1(O)CC[C@H]2[C@@H]3CCC4=CC(=O)C=C[C@]4(C)[C@H]3[C@@H](O)C[C@@]21C,inactive
4,COC(=O)c1cc(S(N)(=O)=O)ccc1OC,inactive
5,Cc1[nH]cnc1-c1ccc(Cl)cc1,inactive
6,O=C(CCOCCOCCOCCOCCC(=O)Nc1c(I)cc(I)c(C(=O)O)c1I)Nc1c(I)cc(I)c(C(=O)O)c1I,inactive
7,Cc1cccc(OCC(O)CNC(C)(C)C)c1C (stereo not given),inactive
8,CC(=O)O[C@@H]1CC2C3CCc4cc(OC(=O)c5ccccc5)ccc4C3CCC2(C)[C@H]1OC(C)=O (stereo not given in full),inactive
9,CCCc1ccc(OCC(=O)N2CCN(C(=O)COc3ccc(CCC)cc3OC)CC2)c(OC)c1,inactive
10,O=C(O)Cc1ccccc1Oc1ccc(Cl)cc1Cl,inactive
11,CN(C)C(=O)CNC(=O)Cc1ccccc1,inactive
12,Nc1ccc(O)cc1,inactive
13,C/C=C(/C(=C/C)c1ccc(OC(C)=O)cc1)c1ccc(OC(C)=O)cc1,inactive
14,CCOC(=O)N1CCC(Nc2ccc(Cl)cc2N)CC1,inactive
15,O=C(OCC(O)CO)c1ccccc1Nc1ccnc2c(C(F)(F)F)cccc12 (stereo not given),inactive
16,CC(=O)N[C@@H](CO)C(=O)N[C@@H](CC(=O)O)C(=O)N[C@@H](CCCCN)C(=O)N1CCC[C@H]1C(=O)O (Ac-SDKP-OH),inactive
17,CCN(CC)C(=O)C1CN2CCc3cc(OC)c(OC)cc3C2CC1OC(C)=O (stereo not given),inactive
18,COC(=O)[C@H]1[C@H]2C[C@@H]3c4[nH]c5cc(OC)ccc5c4CCN3C[C@H]2C[C@@H](OC(=O)/C=C/c2ccc(O)c(OC)c2)[C@@H]1OC,inactive
19,CCCOc1ccc2c(c1)CC[C@@H]1[C@@H]2CC[C@]2(C)C(OC)CC[C@@H]12 (stereo not given in full),inactive
20,Brc1ccccc1-c1ccccc1,inactive

row,SMILES,Potency
1,CC[C@@H]([C@H](C)O)n1ncn(-c2ccc(N3CCN(c4ccc(OC[C@@H]5CO[C@@](Cn6cncn6)(c6ccc(F)cc6F)C5)cc4)CC3)cc2)c1=O,inactive
2,CN1CCCN=C1/C=C/c1cccs1,inactive
3,OCc1cccnc1,inactive
4,Cc1ccc(Cl)c(OCC(O)CNC(C)(C)C)c1 (stereo not given),inactive
5,COC(=O)C1=C(C)NC(C)=C(C(=O)OCCc2ccc(N3CCN(C(c4ccccc4)c4ccccc4)CC3)cc2)C1c1cccc([N+](=O)[O-])c1 (stereo not given),inactive
6,O=C1NC(c2ccccc2)(c2ccccc2)C(=O)N1COP(=O)(O)O,inactive
7,CN(C)[C@@H]1C(=O)C(C(N)=O)=C(O)[C@@]2(O)C(=O)C3=C(O)c4c(O)cccc4C[C@H]3C[C@@H]12,inactive
8,CC(C(=O)O)c1ccc(/C=C2\CCCCC2=O)cc1 (stereo not given),inactive
9,CCCCC(=O)OCC(=O)[C@H]1[C@H](C)C[C@H]2[C@@H]3C[C@H](F)C4=CC(=O)C=C[C@]4(C)[C@@]3(F)[C@@H](O)C[C@@]21C,inactive
10,Cc1ccc(C(=O)C(=O)O)cc1C,inactive
11,O=C1CC(c2ccc(Cl)cc2)CC(=O)N1,inactive
12,C/C(=C(/OCCOc1ccc(Cl)cc1)c1ccc(Cl)cc1Cl)n1ccnc1,inactive
13,CC(=O)O[C@@H]1C(=O)O[C@@H]2[C@H]1OC(=O)[C@@H]2OC(C)=O,inactive
14,COc1ccccc1N1CCN(CC(O)COc2cc(OC)c(OC)c(OC)c2)CC1 (stereo not given),inactive
15,Cc1cc(C(C)(C)C)c(O)c(C(C)(C)C)c1,inactive
16,C[C@H]1NCc2cc(-c3ccc4c(=O)c(C(=O)O)cn(C5CC5)c4c3OC(F)F)ccc21,inactive
17,Cc1cc(CCCOc2c(C)cc(-c3noc(C(F)(F)F)n3)cc2C)on1,inactive
18,COc1cc2c(cc1OC)C(=O)CC2,inactive
19,O=C(CO)[C@@H](O)[C@H](O)[C@@H](O)CO,inactive
20,Cc1ccccc1C(=O)N1CC/C(=N\OS(=O)(=O)O)c2ccc(Cl)cc21,inactive
